Source: PubChem BioAssay (several laboratories)
VHR inh abs = VHR1 phosphatase inhibitors, primary screen, biochemical, absorbance, uHTS. Dual specificity protein phosphatase 3 (Homo sapiens), P51452. recombinant VHR phosphatase, pNPP absorbance. inhibition, % at 13.3 µM. 0.52% of 290,000 active. AID 1654, 2009; in the data active means inhibition above about 50%
Target sequence (P51452 whole entry, looked up): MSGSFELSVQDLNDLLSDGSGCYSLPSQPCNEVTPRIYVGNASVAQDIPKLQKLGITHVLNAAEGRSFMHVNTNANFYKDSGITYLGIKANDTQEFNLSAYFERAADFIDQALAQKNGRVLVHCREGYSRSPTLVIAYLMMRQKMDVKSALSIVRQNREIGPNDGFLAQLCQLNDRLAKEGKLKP
CCHF vOTU inh = CCHFV vOTU protease inhibitors, primary screen, biochemical, Pep-AMC substrate, fluorescence. Crimean-Congo hemorrhagic fever virus L polyprotein viral ovarian tumor (vOTU) protease …. inhibition, % at 11.5 µM. 0.55% of 370,000 active. AID 651958, 2012; in the data active means inhibition above about 30%; further: 0% = vehicle wells with enzyme and 100% = no enzyme wells
Mtb hypoxia rep = PubChem AID 1159583 | M. tuberculosis hypoxia-regulated fluorescent reporter, fluorescence | fluorescence inhibition, % (test concentration not listed) | 0.1% of 300,000 active; in the data active means fluorescence inhibition mostly above about 23%, no sharp cut-off; inactive means mostly below about 17%
3CLpro inhibitor = SARS-CoV 3CLpro protease inhibitors, primary screen, biochemical, quenched FRET; AID 1706, 2009; 0.14% of 290,000 active; inhibition, % at 6 µM; recombinant SARS-CoV 3CLpro, quenched FRET peptide cleavage; Replicase polyprotein 1ab (Severe acute respiratory syndrome coronavirus), P0C6X7; in the data active means inhibition above about 12%
PriA SSB inh = inhibitors of Klebsiella pneumoniae PriA binding to SSB C-terminal tail, primary screen, biochemical, AlphaScreen. PriA–SSB C-terminal tail interaction (Klebsiella pneumoniae). AlphaScreen SSBct-PriA binding, biotinylated peptide. inhibition, % at 33 µM. 0.6% of 430,000 active; in the data active means inhibition mostly above about 37%, no sharp cut-off; inactive means mostly below about 20%;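 further: plate controls were negative control peptide for no effect and reference peptide for full effect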
* marks the source's active call; other numbers are inactive results; x = no result shown; + = active, no number; ! = repeats disagree. Most compounds without a hit are left out; they make up all but 1.3% or so of the library.

SMILES | VHR inh abs | CCHF vOTU inh | Mtb hypoxia rep | 3CLpro inhibitor | PriA SSB inh
COc1ccc(N(CC(=O)NN=Cc2cccnc2)S(=O)(=O)c2ccccc2)c(OC)c1 | x | x | -9 | x | -13
O=C(NCc1nnc(SCC(=O)N2CCOCC2)o1)c1ccccc1 | x | 7 | x | x | 56*
COc1ccc(NC(=O)c2oc3ccccc3c2NC(=O)c2ccc(Br)o2)cc1OC | x | x | x | x | -1
c1ccc(-c2cn(C[C@H]3CC[C@H](Cn4cc(-c5ccccn5)nn4)O3)nn2)nc1 | 28 | -2 | x | -4 | 109*
O=C(NC1CCN(c2ccc(-c3ccccc3Cl)nn2)CC1)C1CCCO1 (stereo not given) | x | x | x | x | -8
CC(C)c1nccn1CC1CCN(S(=O)(=O)c2cccnc2)CC1 | x | x | x | x | -3
COC(=O)C1=C(c2ccc(F)cc2OCc2ccccc2)C[C@@H]2CC[C@H]1N2C(=O)NCc1ccc(N(C)C)cc1 | x | 13 | x | x | 46*
COc1cc(/C=C(\C#N)c2nc(-c3cccc([N+](=O)[O-])c3)cs2)ccc1OC(C)=O | x | x | x | x | -7
O=C1OCC/C1=C\c1ccc2c(c1)OCO2 | 52* | 20 | 1 | -4 | 6
CCOC(=O)[C@H](Oc1ccc2c(=O)c(Oc3ccccc3OC)c(C)oc2c1)c1ccccc1 | x | x | x | x | -2
COc1cc(/C=C2\SC(=S)N(NC(=O)c3ccccc3O)C2=O)ccc1O | x | 7 | -2 | 3 | 3
Cc1ccc(C=Nn2c(-c3ccc(Cl)cc3)n[nH]c2=S)s1 | x | x | x | x | 1
NS(=O)(=O)c1ccc(NC(=O)C2CCCN(c3ccc(-n4cncn4)nn3)C2)cc1 (stereo not given) | x | x | x | x | 5
Clc1cc(-c2ccccn2)nc(-c2ccccn2)c1 | x | x | x | x | 64*
CCn1nc([N+](=O)[O-])c(C(C#N)c2nc3cc(C(F)(F)F)ccc3s2)c(Cl)c1=O (stereo not given) | 9 | 27 | 16 | 4 | 73*
c1ccc(-c2nc3ccc(Cc4ccc5nc(-c6ccccn6)[nH]c5c4)cc3[nH]2)nc1 | x | x | x | x | 88*
CCCn1cc(SCC(=O)Nc2cc(Cl)ccc2OC)c2ccccc21 | x | x | x | x | 1
O=C(c1cc([N+](=O)[O-])ccc1Cl)N1c2ccccc2Sc2ccccc21 | -7 | -4 | 9 | 6 | 62*
CCN(CC)S(=O)(=O)c1ccc(Cl)c(C(=O)Nc2ccc(Cl)cc2[N+](=O)[O-])c1 | -1 | 3 | 0 | 5 | 43*
Nc1ccc(O)c([N+](=O)[O-])c1 | x | 13 | 10 | x | 0
O=C(Nc1ccc(Nc2ccccc2)cc1)C(=O)c1c[nH]c2ccccc12 | x | x | x | x | 48*
CCSc1nc(NC(C)C)c2cnn(CCNC(=O)c3c(-c4ccccc4Cl)noc3C)c2n1 | x | x | x | x | 34
Cc1nnc(SCC(=O)NCc2ccccc2Cl)c2c1cnn2-c1ccccc1 | x | x | x | x | 11
CCc1nnc(NN=Cc2ccccc2F)n1N | x | x | 15 | x | 3
CN1CCCC1CCNC1C2CC3CC(C2)CC1C3 (stereo not given) | 26 | -3 | -7 | 0 | 41*
SMILES | VHR inh abs | CCHF vOTU inh | Mtb hypoxia rep | 3CLpro inhibitor | PriA SSB inh
Cc1ccc(SCC(=O)OCC(=O)NC(C)c2ccc(Br)cc2)cc1 (stereo not given) | 57* | 15 | 3 | 0 | -23
CSc1ncccc1C(=O)NCC1CCCCC1 | 51* | -3 | 16 | -1 | 3
COC(=O)Nc1nc(CC(=O)N2CCc3ccccc32)cs1 | x | x | x | x | 1
COC(=O)c1ccc2nc(NC(=O)C(C)C)sc2c1 | 16 | -8 | 17 | -3 | -10
O=C(c1ccc2nsnc2c1)N1C2CCC1CC(S(=O)(=O)c1ccccc1)C2 (stereo not given) | x | x | x | x | 74*
Cc1ccc([N+](=O)[O-])cc1S(=O)(=O)Nc1ccc(-c2cn3c(n2)SCC3)cc1 | x | x | x | x | 39*
COc1cccc2c(=O)n(CC(=O)Nc3ccc(F)cc3)ccc12 | -2 | 5 | 2 | -2 | 104*
COC(=O)C1=CC(C(=O)c2cccs2)=NN(c2ccc(OC)cc2)C1C(=O)OC (stereo not given) | -5 | 6 | 5 | -5 | 39*
Cc1ccc(NC(=O)COc2cc(C)nc(-c3ccc(F)cc3)n2)c(Br)c1 | x | x | x | x | -18
Cc1ccccc1S(=O)(=O)Cc1ccc(C(=O)NCCCN2CCC(C)CC2)o1 | 57* | 2 | 15 | -2 | -12
O=C(Nc1ccccc1-c1cn2ccsc2n1)c1ccc(Cn2ccnc2)cc1 | x | x | x | x | 39*
CCN(CC)c1ccc(C(=S)N2CCN(c3ccccc3)CC2)cc1 | 22 | -1 | 4 | -7 | -22
Cc1cccc(NC(=O)NCCSC2CCOCC2)c1 | x | x | x | x | -23
Nc1ccc2nc(-c3ccccn3)[nH]c2c1 | 8 | 5 | x | -9 | 96*
O=C(Cc1ccc(Br)cc1)NNC(=O)c1cccs1 | x | 0 | 12 | x | 5
Cc1nc(N2CCOCC2)nc(C)c1NC(=O)C1CC1 | x | x | x | x | -16
Cc1ccc(S(=O)(=O)NCC2(c3cccs3)CCCC2)s1 | x | x | x | x | -21
CCN(CC)c1ccc(Nc2nc(-c3cccnc3)cs2)cc1 | 57* | 3 | 14 | -1 | 41*
COc1cc2nc(N3CCNCC3)nc(N)c2cc1OC | -5 | -56 | 9 | 2 | 46*
COc1ccc2[nH]cc(S(=O)(=O)c3ccc(F)cc3)c(=O)c2c1 | -9 | 5 | -7 | 2 | 104*
Nc1ccc(N2CCOCC2)c2nonc12 | 30 | 109* | 5 | 2 | 12
Cc1cc(C=O)c(C)n1-c1ccc(NC2CCCC2)c([N+](=O)[O-])c1 | x | -8 | -6 | x | 68*
COc1ccc(-c2cn3c(CC(=O)Nc4cccc(C)c4C)csc3n2)cc1 | x | x | x | x | 15
CCn1nnc2c(N3CC(C(=O)NCCc4ccc(S(N)(=O)=O)cc4)C3)ncnc21 | x | x | x | x | 2
Cc1ccc(N(CCC#N)C(=O)CCl)cc1C | -22 | -15 | 38* | 5 | -10
SMILES | VHR inh abs | CCHF vOTU inh | Mtb hypoxia rep | 3CLpro inhibitor | PriA SSB inh
Cc1cccc(N2CCN(S(=O)(=O)c3ccc4c(c3)CCN4C(=O)CCC(=O)O)CC2C)c1 (stereo not given) | 54* | 1 | 7 | -1 | -6
Cc1cc2cc(CN(Cc3ccc4c(c3)OCO4)C(=O)c3cnccn3)c3nnnn3c2cc1C | 28 | -2 | 4 | 0 | 39*
CC(C)(C)c1ccc(-c2nc(C#N)c(N3CCCCC3)o2)cc1 | x | x | x | x | 73*
O=C(CCc1cccc(Oc2ccc(F)cc2)c1)N1CC(S(=O)(=O)Cc2ccco2)C1 | x | x | x | x | 7
O=C1Cc2cc(NC(=O)c3cccc(Br)c3)ccc2N1 | x | x | x | x | -4
Cc1cc(C)n2nc(N)c(N=Nc3ccccc3)c2n1 | 32 | 8 | 84* | -2 | 9
Cc1cc(N2C(=O)C(O)=C(C(=O)c3ccco3)C2c2cccc(O)c2)no1 (stereo not given) | -6 | 7 | -1 | 0 | 2
CC(C)S(=O)(=O)c1ccc(C(=O)Nc2nc(-c3ccccn3)cs2)cc1 | x | x | x | x | 106*
O=C(NC(c1ccccc1)c1ccccc1)N(Cc1cnc2ccccn12)c1ccccc1 | x | x | x | x | 44*
C[C@@H]1CCCCO[C@H](CN(C)Cc2ccccc2)[C@@H](C)CN([C@H](C)CO)C(=O)c2cc(NC(=O)c3ccccc3)ccc2O1 | x | 2 | x | x | x
CCc1cccc(C)c1NC(=S)NCc1ccc2c(c1)cc(C)n2C | -15 | 0 | -13 | -3 | 53*
O=C(N/N=C/c1cccc2cccnc12)c1ccccc1Br | x | x | x | x | +
S=c1[nH]c2ccc3ccccc3c2[nH]1 | 53* | -5 | 8 | -6 | -10
O=C(Nc1ccccc1F)c1oc2ccccc2c1NC(=O)C1c2ccccc2Oc2ccccc21 | x | x | x | x | -17
